Hits are enriched below; roughly 21% of the tested compounds scored in any of these assays.
Pf growth 48h: inhibits P. falciparum growth in the first generation, 48 h; AID 504832; Potency, µM (top dose mostly 28.7 µM), without a hit: top-dose activity change, negative = inhibition, usual class: inhibitors; 5.9% of 310,000 active; P. falciparum luciferase growth in erythrocytes, 48 h; note: potency is the fitted concentration of half-maximal effect; % is set by controls: 0 for no effect and ±100 for the full control effect
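Growth was read as firefly luciferase luminescence after a 48 h, 37 C, 5% CO2 exposure of compounds to reporter-bearing P. falciparum cultures (0.1% parasitemia, 2% hematocrit final) in Albumax-supplemented RPMI 1640.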
Pf growth 96h: P. falciparum growth inhibition at 96 hours; P. falciparum luciferase reporter growth, 96 h; Potency, µM (highest dose often 28.7 µM), without a hit: at the highest dose activity change, negative = inhibition, hits mostly inhibitors; 6.9% of 320,000 active; AID 504834; note: potency is the fitted concentration of half-maximal effect; % is set by controls: 0 for no effect and ±100 for the full control effect
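96 h incubation, 37 C, 5% CO2, of luciferase-reporter P. falciparum-infected RBCs (2% hematocrit, 0.05% parasitemia final) with test compounds; endpoint luminescence.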
Cycloheximide cs: counter-screen hit for Shiga toxin inhibitors, cycloheximide; cell reporter, cycloheximide protein synthesis inhibition counterscreen; max response, %; 12% of 300,000 active; in the data active = max response mostly above about 13%, no sharp cut-off; inactive = mostly below about 14%; note: read at 38.3 µM for the half of the compounds with a filed dose; 0% is about no effect
Shiga toxin inh: inhibitors of Shiga toxin in Vero cells; Vero cells, Shiga toxin protein synthesis inhibition reporter; inhibition, % at 38.7 µM; 9.2% of 290,000 active; AID 2315; in the data active = inhibition mostly above about 28%, no sharp cut-off; inactive = mostly below about 43%; note: 0% is about no effect
HCV inhibitor: HCV inhibition; AID 651820; 3.4% of 340,000 active; Potency, µM (series often up to 41.8 µM), for inactives: at the highest dose activity change, negative = inhibition, most hits filed as inhibitors; Huh7.5.1 HCVcc-Cre infection, luciferase reporter, 44 h; note: potency is the fitted concentration of half-maximal effect; % is set by controls: 0 for no effect and ±100 for the full control effect
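Whole-lifecycle infectious HCVcc-Cre system; cells 1,000/well, compound then virus (~0.5 moi) added 4 h after plating, 44 h culture. Luciferase read 15 sec following 15 min substrate incubation, room temp.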
AMA1-RON2 inh: AMA1-RON2 (P. falciparum) interaction inhibition. AlphaScreen AMA1-biotinylated RON2 peptide binding. 0.2% of 360,000 active. AID 720542. Potency, µM (series often up to 58.2 µM), without a hit: at the top dose activity change, negative = inhibition, usual class: inhibitors;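 note: potency is the fitted concentration of half-maximal effect; 0% = vehicle wells and -100% = peptide control; nearly all actives have a fitted effect of over 45% in size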
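AMA1 (3D7) with his tag at 25 nM final met compounds first, then biotinylated RON2 peptide at 25 nM; detection used donor plus acceptor beads, 10 µg/mL apiece, read by AlphaScreen after 30 min at room temperature.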
Numbers without * were called inactive; u = inconclusive; x = no result given; ! = a repeat was not active. Unless noted, calls come from the whole dose curve; as a rule, active = well fitted curve in the direction sought with a large enough effect; inconclusive = small, poorly fitted or top-dose-only effect, or another doubt; inactive = no such curve, though single readings can be large; an effect the other way counts as inactive or inconclusive.

SMILES	Pf growth 48h	Pf growth 96h	Cycloheximide cs	Shiga toxin inh	HCV inhibitor	AMA1-RON2 inh
COc1ccc(CCNC(=O)CSc2ccccc2)cc1OC	-13.9%	-2.1%	-1.0	16.7	8.6%	-7.0%
C/C(=N/NC(N)=S)c1ccc(Br)s1	14.7µM*	-3.0%	-2.7	14.6	u	81.7%
CCN(CC)c1ccc(/C=N/OCC(=O)N2CCCc3ccccc32)cc1	-6.8%	9.5%	-1.1	18.6	-26.5%	28.2µM*
Cc1ccc(SCC(=O)OC(C)C(=O)NC2CCCCC2C)c(C)c1 (configuration not stated)	-12.6%	u	x	x	6.6%	-3.1%
O=S(=O)(CCSc1nc2ccccc2s1)c1nc2ccccc2s1	11.7µM*	36.9%	14.5	14.7	u	-13.2%
CCOC(=O)c1nc(SC)n(C)c1C(=O)OCC	-7.9%	15.0%	-3.4	-7.5	13.9%	16.5%
Cc1ccc2c(c1)C1(OCCCO1)C(=O)N2	19.0%	286.4%	-1.2	x	3.8%	3.3%
COc1ccc(NC2CCCN(C(=O)c3cc(CC(C)C)nc(N)n3)C2)cc1 (configuration not stated)	11.0%	u	-7.1	7.6	9.0%	-2.0%
COc1cc(CNc2ccccc2SC)ccc1O	13.8%	4.6%	25.2	69.7*	x	-23.4%
CCN(CC)c1nc(-c2cccc(OC)c2O)nc2ccccc12	x	15.1%	-3.9	-15.4	-25.4%	u
C=CCN1C(=O)C(CC(=O)NCC)SC1=Nc1ccccc1OC (configuration not stated)	5.7%	-15.9%	-1.4	-7.1	6.6%	2.4%
O=C(Nc1nnc(-c2ccccc2F)s1)C1CCCO1 (configuration not stated)	454.1%	1.9%	38.7*	64.4*	1.8%	14.0%
Cc1ccc(-c2ccc(C3C4C=CCC(C)C4C(=O)N3Cc3ccccc3)c(F)c2)cc1 (configuration not stated)	x	x	7.3	2.8	x	x
CCOC(=O)[C@]12CCC=C1N(Cc1ccccc1)C(=O)[C@H](CC(=O)NCc1cccs1)C2	x	x	x	x	x	3.4%
NNC(=O)c1ccc(COc2cccc3ccccc23)cc1	u	u	-6.1	-7.9	20.1%	36.4%
CC1(C)CN=C(Nc2ccccc2C(F)(F)F)S1	71.8%	6.4%	-0.9	30.3	u	1.6%
Cn1c(N)c(C(=O)COC(=O)c2cc(S(=O)(=O)N3CCOCC3)ccc2F)c(=O)n(C)c1=O	x	x	x	x	u	10.0%
CC(=O)C(Cc1ccccc1)NC(=O)COC(=O)c1ccc(-n2cnnn2)cc1 (configuration not stated)	x	x	x	x	-3.8%	8.6%
N=c1oc2ccccc2cc1-c1nc(-c2ccccc2)cs1	39.2%	23.1%	41.9*	45.3*	-1.6%	52.4%
CCOC(=O)c1sc(N(Cc2ccccc2)C(=O)COC(=O)c2ccc(O)cc2)nc1C	u	u	8.1	9.2	u	0.4%
COc1ccc(NC(=O)Cc2ccc(Cl)c(Cl)c2)cn1	-0.3%	u	9.4	36.4	-9.8%	15.1%
NC(=O)C1CCN(C(=S)c2ccc(-c3ccc(Br)cc3)o2)CC1	170.0%	-32.4%	36.6*	78.5*	-11.7%	-8.1%
CCc1[nH]nc2c1C(c1ccsc1)C(C#N)=C(N)O2 (configuration not stated)	3.7%	10.4µM*	-2.7	1.4	17.3%	4.9%
O=C(NCc1ccco1)c1ccc(COc2ccc(Cl)cc2)cc1	u	u	11.2	32.8	-11.6%	1.4%
CN(C)CCNC(=O)c1coc(=O)c(Br)c1	-24.0%	u	0.7	-8.0	1.9%	22.9%
SMILES	Pf growth 48h	Pf growth 96h	Cycloheximide cs	Shiga toxin inh	HCV inhibitor	AMA1-RON2 inh
CC(=O)N=C1SC2CS(=O)(=O)CC2N1c1ccc(-c2nc3ccc(C)cc3s2)cc1 (configuration not stated)	89.3%	165.4%	18.2*	54.1*	-18.6%	x
CC1Sc2ccc(C(=O)N(CCc3ccccc3)Cc3ccccc3)cc2NC1=O (configuration not stated)	x	x	x	x	x	-0.5%
COc1cccc(NC(=O)CSc2nnc(-c3ccoc3C)n2C)c1	6.9%	u	-1.5	-1.0	-2.1%	1.4%
COc1ccc2oc(=O)c(-c3cn4ccc(C)cc4n3)cc2c1	60.5%	u	23.5*	27.7	13.0%	-2.2%
CCNC(=S)N1N=C2c3ccccc3CCC2C1c1ccc(F)cc1 (configuration not stated)	7.38µM*	2.62µM*	-3.1	15.0	u	-18.0%
CCCN1CCCC2Cc3nc(N)ncc3CC21 (configuration not stated)	-5.2%	12µM*	x	x	x	x
CN1C[C@H](CNC(=O)OCc2ccccc2)C[C@@H]2c3cccc4c3c(cn4C)C[C@H]21	10.4µM*	2.94µM*!	-3.7	-7.5	u	u
C#CC[N+]1(CC#Cc2ccc(C#CC[N+]3(CC#C)CCOCC3)cc2)CCOCC1	-23.7%	u	-4.0	-6.9	-11.5%	11.2%
COc1ccc(C2C(C#N)=C(N)N(N(C)C)C3=C2C(=O)CCC3)cc1 (configuration not stated)	-1.3%	2.33µM*	-5.6	-11.8	4.0%	-4.4%
CC(C)C[C@@H](CSc1ccccc1)N1CCN(CCc2ccccc2)CCC1=O	u	u	18.1*	29.7*	u	-8.3%
CCOC(=O)C1CCCN(C(=O)c2[nH]c(C(F)(F)F)nc2-c2ccccc2)C1 (configuration not stated)	x	x	x	x	x	2.5%
CCOC(=O)c1c(N)sc(C(=O)OCCOC)c1C	92.6%	151.8%	34.7*	59.2*	u	-14.5%
O=C(N[C@@H]1CCC(=O)N(CC[C@H](Oc2ccccc2)c2ccccc2)CC1)OCc1ccccc1	0.415µM*	10.4µM*	1.9	14.3	-26.5%	1.9%
Cc1ccc(C)c(C(=O)OCC(=O)Nc2cccc(S(=O)(=O)N3CCCCC3)c2)c1	10.4µM*	10.4µM*	x	x	10µM*	9.5%
CC(=O)N(C)/C=C1\Sc2ccccc2C1=O	50.7%	20.4%	16.6*	41.9	-5.7%	-2.5%
COc1ccc(CCNC(=O)CSc2cn(Cc3cccc(C)c3)c3ccccc23)cc1OC	u	9.28µM*	-3.6	-4.6	10µM*	-3.0%
CCNC(=O)c1cccc(NC(=O)c2cc(C3CC3)nc3c2cnn3C(C)C)c1	u	u	x	x	u	31.1%
COc1ccc(SCC(CC(C)C)N2CCN(CCc3ccccc3)CCC2=O)cc1 (configuration not stated)	x	x	55.8*	56.9*	x	x
CCOC(=O)c1c(NC(=O)CSc2nnc(-c3c[nH]c4ccccc34)n2C)sc2c1CCCC2	u	u	-2.7	-12.5	-2.3%	-4.9%

Assay outcomes from PubChem BioAssay.
